Among the data in PubChem BioAssay AID1527 (The Scripps Research Institute Molecular Screening Center, 2009) are inhibition values, retold here.

About 2,600 (0.9%) of roughly 290,000 compounds were called active.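 How the source made its calls: active means inhibition above the mean of all tested compounds plus 3 SD, cutoff set per screening run (cut at about 7.5% in these data); inactive means the rest.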 The sample as a whole holds a higher share of actives than the screen did.

In this assay the test system is VIM-2 metallo-beta-lactamase (Pseudomonas aeruginosa). The assay can be described thus: VIM-2 metallo-beta-lactamase inhibitors, primary screen, biochemical, epi-absorbance readout, Pseudomonas aeruginosa enzyme (AID 1527).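 Further: red hydrolysis product quenches plate fluorescence so inhibitors raise well fluorescence; 0% = enzyme with DMSO and 100% = DMSO without enzyme.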 As to conditions: purified VIM-2, nitrocefin hydrolysis, epi-absorbance fluorescence; at 5.6 µM; active compounds read high.
For orientation: inhibition means the relative decrease from the control value, in per cent. As for `CCOc1cc(/C=C2\SC(N3CCCC(C)C3)=NC2=O)ccc1O` (stereo not given), the inhibition is 14.7% (active).
Consider `CCN(CC)CCCNC(=O)c1c(O)c2cc(F)cc3c2n(c1=O)C(C)CC3` (stereo not given), for which the inhibition was 8.41% (active).
For `N=c1oc2ccccc2cc1C(=O)NCc1ccccc1`, the inhibition was -0.7% (inactive).
Next, `CN(C)Cc1c(O)ccc2c(=O)c(-c3ccccc3Cl)coc12`: -1.33% (inactive).
The value for `CCOC(=O)C(Cc1ccc(N)cc1)N1C(=O)c2ccccc2C1=O` (stereo not given) was -2.51% (inactive); that for `COc1ccccc1N1CCN(c2nc(C)cc(=O)[nH]2)CC1` was -1.83% (inactive); that for `CNc1nc2c(C)cccn2c(=O)c1C=Nc1ccc(OC)cc1` was 4.33% (inactive).
For `COc1ccc(OC)c(S(=O)(=O)n2c([N+](=O)[O-])cnc2C)c1`, the inhibition is -2.01% (inactive).
Next, `CCCCC(CC(C)O)c1n[nH]c(=S)n1-c1ccccc1` (stereo not given): -4.22% (inactive).
Consider `COc1ccc(-c2csc3ncnc(N4CCN(S(=O)(=O)c5ccccc5C#N)CC4)c23)cc1`, for which the inhibition was -2% (inactive).
Next, `CCC(NC(=O)c1cc(COc2ccc(F)c(F)c2)on1)c1ccncc1` (stereo not given): 1.14% (inactive).
Next, `Cc1ccccc1-n1cc(CNC(=O)C2CCC(=O)N(C3CC3)C2)cn1` (stereo not given): -2.92% (inactive); `Cc1nc2sc(C(=O)c3ccccc3)c(N)c2c2c1CCCC2`: 2.15% (inactive); `Cn1c(-c2sc3cc(C(F)(F)F)cnc3c2-c2ccccc2)n[nH]c1=S`: -7.11% (inactive).
For the compound `Cc1cccc2c(=O)n3c(nc12)CCCCC3`, the inhibition was -3.47% (inactive).
The value for `Cc1ccccc1OCCOc1ccc([N+](=O)[O-])cc1/C=N/n1cnnc1` was -0.56% (inactive); that for `CCCCNC(=S)NNC(=O)c1cc(C)on1` was 9.24% (active).
Next, `Cc1ccc(-n2c(C)cc(C(=O)CSc3nnc4ccccn34)c2C)cc1`: 1.89% (inactive); `CCOC(=O)c1sc(NC(=S)n2cc(C)cn2)c(C(=O)OCC)c1C`: -2.26% (inactive); `Cc1c(OC(C)C(=O)NCC2CCC(C(=O)O)CC2)ccc2c1oc(=O)c1ccccc12` (stereo not given): 10.8% (active).
On to `Cc1ccc2c(C)c(C(=O)N3CCN(c4ccncc4)CC3)oc2c1C`, for which the inhibition was 3.45% (inactive).
Next, `Cc1cc(=O)oc2c1ccc1ccccc12`: 10.6% (active); `CCOc1ccc(C)cc1S(=O)(=O)NC1CCCCCC1`: -2.78% (inactive).
Next, `CCOc1ccc(NC(=O)CN2CCN(CC(=O)Nc3ccc(OC)cc3)CC2)cc1`: 0.38% (inactive); `CC(C)n1c(COc2ccccc2)nc2ccccc21`: -2.15% (inactive); `Cc1nccc(-c2ccc(-n3c(C)ccc3C)cc2)n1`: -2.42% (inactive).
Take `COc1ccc(CNc2ccc3c(c2)CCC3)cc1OC`: the inhibition is -1.76% (inactive).
Next, `Cc1cc(=O)oc2cc(OCCC[n+]3ccccc3)ccc12`: 8.33% (active); `COc1ccc(CCNC(=O)CCn2c(=O)c3ccccc3n(CC(=O)NCC3CCCO3)c2=O)cc1OC` (stereo not given): -1.51% (inactive).
The value for `Fc1ccc(Br)cc1/C=N/n1cnnc1` was 1.26% (inactive); that for `CCN(CC)CCOc1ccc2c(c1)C(=NNC(=O)c1ccccn1)c1cc(OCCN(CC)CC)ccc1-2` was 29.9% (active).
The value for `O=c1oc2c(CN3CCCCC3)c(O)ccc2c2c1CCCCC2` was -1.98% (inactive); that for `Cc1sc2ncn(CC(=O)NCCCC(=O)NCc3ccc(F)cc3)c(=O)c2c1C` was 0.04% (inactive); that for `CCc1nn(CC(=O)N2CCN(CC)CC2)c(=O)c2cccn12` was -0.45% (inactive).
For `O=C(Nc1ccc(-n2ccnc2P(=O)(O)c2ccccc2)cc1)c1ccccc1Br`, the inhibition is 21.4% (active).
Next, `CCSc1nc2sc3c(c2c(=O)[nH]1)CC(C)(C)OC3`: 0.86% (inactive); `CCOc1ccccc1NC(=S)N1CCN(c2cccc(C)c2C)CC1`: -0.35% (inactive); `Cc1ccc2nc(Nc3ccccc3)cc(C)c2c1`: 0.49% (inactive).
The value for `CCCc1nn2c(=O)cc(CSCC(=O)Nc3cccc(C)c3)nc2s1` was 0.24% (inactive); that for `Cc1ccccc1C(=O)NC(=S)NC1CC1` was -2.76% (inactive); that for `O=C(COC(=O)c1c2c(nc3ccccc13)/C(=C\c1cccs1)CCC2)Nc1ccccc1Cl` was -4.79% (inactive).
Next, `CCCc1ccc(OCCNC(=O)c2ccccc2Br)cc1`: -1.47% (inactive); `Cc1cc(C)c2nc(SCCC#N)nc(C)c2c1`: 0.46% (inactive); `O=C1c2ccccc2C(=O)c2c1cccc2N1CCN(CCO)CC1`: 8.84% (active).
As to `CCC(c1nnnn1C(C)(C)C)N(Cc1cc2cccc(C)c2n2nnnc12)C1CCCC1` (stereo not given), the inhibition is -3.3% (inactive).
Take `Cn1c(C(=O)NCCN2CCc3ccccc3C2)cc2c(=O)[nH]c3ccccc3c21`: the inhibition was 6.06% (inactive).
For the compound `COc1cc(S(=O)(=O)N(Cc2cccs2)C2CC2)ccc1-n1cnnn1`, the inhibition is -1.52% (inactive).
In the case of `O=c1c2ccccc2oc2nc(C3CCCCC3)n(Cc3ccco3)c(=O)c12`, the inhibition was -2.32% (inactive).
Turning to `CCCn1c(SCC(N)=O)nnc1C(C)C`, the inhibition is -1.77% (inactive).
Next, `COc1ccc(Cc2nnc(NS(=O)(=O)Cc3ccccc3)s2)cc1`: 13.9% (active).
`CC(=O)Nc1ccc(Nc2c3ccccc3nc3ccccc23)cc1`: the inhibition is 9.49% (active).
Next, `COCCCNC(NC(=O)c1ccc(C)cc1)C(Cl)(Cl)Cl` (stereo not given): -1.71% (inactive); `COc1cccc(C(=O)OCc2cc(=O)oc3c(C)c(C)ccc23)c1OC`: 8.21% (active).
The value for `O=C(O)CCCn1c(=O)c2cccn2c2ccc(F)cc21` was -1.43% (inactive).
The value for `O=C(NCCOc1ccccc1F)Nc1ccc(Br)cc1` was -1.38% (inactive); that for `CC(NC(=O)C1CCCN(S(=O)(=O)c2ccc(-n3cnnn3)cc2)C1)c1ccc(F)cc1` (stereo not given) was 1.19% (inactive).
As to `C=CCn1c(-c2ccc3[nH]c(C)c(C)c3c2)n[nH]c1=S`, the inhibition was 5.39% (inactive).
The value for `Cn1c(C(=O)NCCCN2CCN(c3cccc(Cl)c3)CC2)cc2c(=O)n(C)c3ccccc3c21` was -1.03% (inactive); that for `CCOC(=O)[C@@H]1[C@H]2COc3cc(OC)ccc3[C@H]2N2C(=O)N(c3ccc(F)cc3)C(=O)[C@]12C` was -2.77% (inactive); that for `CCCc1ccc(OCC(=O)NNC(=S)NC(=O)c2ccco2)cc1` was -2.04% (inactive).
